“And” between values parts separate entries of the source, which are not always exact repeats. Equal values may be shown once. Results filed as inconclusive are left out. Entries that show only a call come without a potency. The source made the active and inactive calls. Calls follow the shape of the dose curve; as a rule, active = well fitted inhibition curve with a large enough effect in the main read-out, with a control signal flat; inconclusive = small, poorly fitted or top-dose-only effect, or a change in a side signal; inactive = flat fitted curve, though single readings scatter.
Potency is read from the fitted curve at half-maximal effect.

Sequence of Neuropeptide S receptor (Homo sapiens) (Q6W5P4 whole entry, looked up): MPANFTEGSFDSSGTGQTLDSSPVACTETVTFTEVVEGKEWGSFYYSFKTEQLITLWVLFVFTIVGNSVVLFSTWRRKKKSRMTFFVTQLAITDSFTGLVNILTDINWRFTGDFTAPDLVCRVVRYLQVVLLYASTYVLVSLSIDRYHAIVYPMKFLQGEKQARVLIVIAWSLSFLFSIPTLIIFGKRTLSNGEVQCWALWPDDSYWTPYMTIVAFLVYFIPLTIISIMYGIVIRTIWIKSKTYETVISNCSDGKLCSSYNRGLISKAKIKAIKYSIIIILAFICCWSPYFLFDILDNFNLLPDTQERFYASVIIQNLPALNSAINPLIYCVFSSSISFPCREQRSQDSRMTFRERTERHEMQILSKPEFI

The assay has as its target Neuropeptide S receptor (Homo sapiens) (UniProt Q6W5P4). In words: Confirmation Concentration-Response Assay for Antagonists of the Neuropeptide S Receptor: cAMP Signal Transduction. The conditions noted are these: CHO-NPSR cells, cAMP TR-FRET, antagonist mode; series mostly up to 22.3 µM. An excerpt: NIH Chemical Genomics Center [NCGC] NIH Molecular Libraries Probe Production centers Network [MLPCN] MLPCN Grant: X01-DA026210-01 Assay Submitter (PI): Heilig, Markus Alexander NCGC Assay Overview: Neuropeptide S receptor (NPSR), previously known as GPR154, is a recently de-orphanized G protein coupled receptor. Its endogenous ligand is the 20 amino acids peptide Neuropeptide S (NPS). […] NPS and its receptor are found in various tissues. Specifically they are highly expressed in brain areas that have been implicated in modulation of arousal, stress and anxiety. Central administration of NPS in mice produces an unusual profile of activity by inducing wakefulness and arousal, while at the same time suppressing anxiety. Therefore, NPSR may represent a novel drug target for the treatment of sleep and anxiety disorders. To identify NPSR antagonists, we developed a cell-based cAMP assay. NPS can stimulate the production of cAMP in Chinese hamster ovary cells stably expressing NPS receptor. This change in intracellular cAMP level can be detected by a homogeneous LANCE cAMP assay based on the TR-FRET (time resolved fluorescence resonance energy transfer) between a europium-labeled cAMP tracer complex and a cAMP-specific antibody labeled with Alexa Fluor 647. The europium-labeled cAMP tracer complex is formed by the tight interaction between Biotin-cAMP (b-cAMP) and streptavidin labeled with Europium-W8044 chelate (Eu-SA). Light pulse at 320 nm excites the europium of the cAMP tracer and the energy emitted is transferred to the Alexa molecule bound to the cAMP antibody, generating a TR-FRET signal at 665 nm. Residual energy from the europium will produce a light at 620 nm. The native unlabeled cAMP from cell lysates competes with the europium-cAMP tracer for antibody binding and reversely reduces the emission signal of Alexa by interrupting FRET between the two labeled molecules. Both emission signals from the FRET donor (620 nm) and the acceptor (665 nm) can be detected by a plate reader in the TRF mode. Expression of result in fluorescence ratio (665 nm/620 nm) helps to normalize differences due to cell density and reagent dispensing. This assay was successfully optimized to a 1536-well plate format. Select compounds from the primary screen (AID 1461) were chosen for confirmation based on potency, efficacy, SAR, and activity across other assays in PubChem and at NCGC. Other compounds are analogs of active compounds from the primary sceen.
NCGC Assay Protocol Summary: A Chinese hamster ovary (CHO) cell line stably expressing the NPS receptor (CHO-NPSR) was obtained from Dr. Heilig lab at NIAAA and maintained in F-12 Kaighn's media (Invitrogen, Carlsbad, CA, 21127) supplemented with 10 % FBS, 100 units/ml penicillin, 100 ug/ml streptomycin and 250 ug/ml geneticin at 37C, 5% CO2 in a humidified atmosphere. Before the assay, aliquots of cells were frozen and stored at -135C. The assay was performed in 1536-well format. Data are reported for both the ratio of the two emission wavelengths, and also for the component 'donor' channel, Em2=620. […] IC50 values were determined from concentration-response data modeled with the standard Hill equation. NPS 1536-well assay protocol: (1) Fresh or frozen CHO-NPSR cells were suspended in F-12 Kaighn's media supplemented with 10 % FBS, 100 units/ml penicillin and 100 ug/ml streptomycin. Cells were plated at 4 ul/well (1200 cells) to white, tissue culture treated 1536-well plates, and then cultured at 37C, 5 % CO2 for 16 to 30 hours. (2) Add 23 nl/well of compound in DMSO solution. The final titration for each compound was between 0.6 nM and 46 uM. (3) Add 1 ul of stimulation reagent (1X HBSS buffer, 5 mM HEPES, 0.1% BSA, 500 uM RO-201724 (Sigma-Aldrich, B8279), 1.5% Alexa 647-labeled anti-cAMP antibody (from Perkin Elmer), 100 nM NPS) (4) Incubation at 37C, 5 % CO2 for 60 min. (5) Add 1 ul/well detection reagent. […]
(TR-FRET usually uses a lanthanide donor and a delayed reading to cut background.)
For `COc1ccc(/C=N/n2cncn2)cc1Cn1cc([N+](=O)[O-])cn1`, the Potency entry is “inactive”.

`Cc1ccc(S(=O)(=O)Nc2ccccc2CNc2c(C)n(C)n(-c3ccccc3)c2=O)cc1`: the Potency result is “inactive”.

As for `COc1ccc(-c2cc(N)n(S(=O)(=O)c3c(F)c(F)c(F)c(F)c3F)n2)cc1OC`, the Potency was 7.08 µM (active).

Take `Cc1nn(C)cc1/C=N/NC(=S)Nc1ccccc1`: the Potency result is “inactive”.

As to `N#Cc1c(-c2ccccc2)c(-c2ccccc2)nn(CC(=O)NNC(=O)Nc2ccc(Cl)c(Cl)c2)c1=O`, the Potency entry is “inactive”.

For `O=C(CSc1cccc[n+]1[O-])Nc1ccccc1Oc1ccccc1`, the Potency result is “inactive”.

`Nc1ncnc2c1C(c1ccccc1)c1c(ccc3ccccc13)O2` (stereo not given): the Potency was 1 µM (active).

In the case of `N=c1c2c(ccn1CCCc1ccccc1)Oc1ccc3ccccc3c1C2c1ccccc1` (stereo not given), the Potency is 1.58 µM (active).

Turning to `O=C(CSc1n[nH]c(-c2cccnc2)n1)Nc1ccnc2ccccc12`, the Potency entry was “inactive”.

In the case of `COc1cccc(C2c3c(ncn(CCN4CCOCC4)c3=N)Oc3ccc4ccccc4c32)c1` (stereo not given), the Potency is 2.51 µM (active) and 10 µM (active).

With `Cc1ccc(-c2ccc(/C=C3\C(=O)ON=C3c3ccccc3)o2)c([N+](=O)[O-])c1`, the Potency is 2.82 µM (active).

`CC1C(c2ccccc2)N(C)C(c2ccccc2)CC1(O)c1ccccc1` (stereo not given): the Potency result is “inactive”.

For `CCO[C@@H]1OC(C(=O)NCc2nc3ccccc3[nH]2)=C[C@H](c2ccc(C(F)(F)F)cc2)[C@H]1CCCO`, the Potency entry was “inactive”.

Take `N=c1c2c(ncn1-c1ccccc1)Oc1ccc3ccccc3c1C2c1ccc2c(c1)CCO2` (stereo not given): the Potency was 1.12 µM (active).

`O=C(Nc1ccc(Oc2c(F)c(F)c(F)c(F)c2F)cc1)OC1CCN2Cc3ccccc3N=C12` (stereo not given): the Potency was 11.2 µM (active).

With `CN(C)S(=O)(=O)Nc1ccccc1C(N)=O`, the Potency result was “inactive”.

In the case of `CCOc1ccc(-n2c(=S)sc3c(=O)[nH]c(SCC(=O)C(C)(C)C)nc32)cc1`, the Potency is 7.08 µM (active).

Take `COc1cccc(C2C(C#N)=C(NC(=O)CCc3ccccc3)Oc3ccc4ccccc4c32)c1` (stereo not given): the Potency result is “inactive”.

Regarding `CCC(Sc1ccc2nnc(-c3cccnc3)n2n1)C(=O)O` (stereo not given), the Potency result is “inactive”.

As to `Cc1nnc(NC(=O)c2cccc(S(=O)(=O)N3CCc4ccccc43)c2)s1`, the Potency entry is “inactive”.

Turning to `COC(=O)c1ccc(C(=O)OC)c(NC(=O)CSc2cccc[n+]2[O-])c1`, the Potency result was “inactive”.

Regarding `Cc1cc(C)n(-c2nc(NC(C)C)nc(NC(C)C)n2)n1`, the Potency entry was “inactive”.

Turning to `S=C(Nc1ccccc1)Nc1nccs1`, the Potency result was “inactive”.

Consider `COc1ccc(N2C3=C(CC4=C2CC(C)(C)CC4=O)C(=O)CC(C)(C)C3)cc1`, for which the Potency result was “inactive”.

In the case of `COc1ccc(N=C2S/C(=C\c3ccc(N4CCOCC4)o3)C(=O)N2CCc2c[nH]c3ccccc23)cc1`, the Potency is 2.24 µM (active).

Consider `O=C1OC(c2ccccc2)(c2ccccc2)N2CCN(C(=O)NCc3ccc(F)cc3)CC12` (stereo not given), for which the Potency was 0.0251 µM (active).

For the compound `COC(=O)/C(=C1/Oc2cc(C)oc(=O)c2S1)C(F)(F)F`, the Potency entry is “inactive”.

For `CC1=C/C(=N\NC(=S)Nc2cccnc2)CC(C)(C)C1`, the Potency result is “inactive”.

As for `C=C1C(=O)C=C2CN(C(=O)c3ccccc3)[C@@](Cc3ccc(F)cc3)(C(=O)OC)[C@@H]12`, the Potency was 3.98 µM (active).

With `COc1ccc(C(=O)N(Cc2ccco2)Cc2cccs2)c(O)c1`, the Potency entry is “inactive”.

As for `Oc1ccc(N=Nc2nccs2)c(O)c1`, the Potency entry is “inactive”.

For `COc1cccc(C2c3c(ncn(CCCN4CCOCC4)c3=N)Oc3ccc4ccccc4c32)c1` (stereo not given), the Potency is 14.1 µM (active).

For the compound `Cc1cc(N/N=C/c2ccccc2[N+](=O)[O-])nc(-n2nc(C)cc2C)n1`, the Potency result is “inactive”.

For the compound `CCCCOc1ccc(OCCCN2CCOCC2)cc1`, the Potency result is “inactive”.

On to `O=C1Nc2ccc(S(=O)(=O)N3CCCC3C(=O)O)c3cccc1c23` (stereo not given), for which the Potency entry was “inactive”.

For the compound `N=c1c2c(ncn1-c1ccccc1)Oc1ccc3ccccc3c1C2c1ccc2c(c1)OCO2` (stereo not given), the Potency is 2.51 µM (active).

Take `N=C1c2ccccc2CN1c1ccc(N2CCOCC2)c(S(=O)(=O)Nc2ccc(Cl)cc2)c1`: the Potency is 4.47 µM (active).

`CN(Cc1cc(=O)[nH]c2ccccc12)C(=O)c1ccccc1`: the Potency result was “inactive”.

`Cc1ccc(Cn2cc(SCC(=O)Nc3nccs3)c3ccccc32)cc1`: the Potency entry is “inactive”.

As for `CCCCCN1C=CC=C/C1=C\C=C(C#N)C#N`, the Potency result is “inactive”.

The record behind these values is PubChem BioAssay AID1491 (National Center for Advancing Translational Sciences (NCATS), 2009).
